Laboratory results: the supplement of paper PMC6555819

The sequences below were run on VDR:RXRa (NR concentration 270 nM, RXRa partner concentration 90 nM) (assay: PBM binding z-score (relative to random genomic background probes); higher = stronger binding; sequences stand for … in GC…GCGATTGACAGCGTAGAATGAAGG).
Method: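 Protein-binding microarray (Agilent 4x180K custom design, double-stranded 60-nt probes: 5' GC cap, 34-nt variable region, 24-nt constant primer region; full probe sequence given). Purified or IVT nuclear receptor:RXRα heterodimers (3:1 NR:RXRα, mostly 270:90 nM) or homodimers were incubated for 1 h in PBS with 2% milk and no ligand, then detected with Alexa488 antibodies. Fluorescence from o1-orientation probes (~5 replicates averaged) was converted to z-scores against 500 random hg19 background probes. Variable regions are seed direct-repeat (DR0–DR5) sites, all their single-nucleotide variants and half-site ablations.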

Row | Sequence | PBM binding z-score
1 | CCGACTGGGGCAGAAAGGTTACCTTACCATCCGG | 0.875
2 | TCACACAGGTGAAGGTAACTCAGGTACGCAGTCG | 0.751
3 | TCTGCTAGGTCAGTTGGTCAGCTAGCGAGCTGCC | -0.184
4 | ATATGTAGGTTATCGGTTCATTCAGTTTGCGCAT | 3.97
5 | GATACAGGGTCAAGGGCAGAGTACGCGTATTGAT | 4.62
6 | CCTAGTTGGTCAGGATGTCACACACCGGATATGA | 0.176
7 | GCTAGTTGGTCAGTAAAAGGTCACACGCCGGTCG | 3.87
8 | TATACAGGGTCAAAGGCCGGAGTACGAATGTCGA | 4.5
9 | GCTAGCAGGCCATTTGGGTCACTCGATGACGGGC | 0.762
10 | CCAGACAGGTGAAAGGTAGCTCAGTCTGGTACGC | -0.089
11 | TGAATGAGGTTATAAGATCAGTGAACGTTGCAAA | 1.14
12 | TCATATAGGTAAAGGTGAAAGTCGAACGATATGA | 0.971
13 | ATCGAAAGATCGTGAGGTGAGTATACAGAAAGGC | -0.0654
14 | GCTTGTAGATCAAGGATAAGAAAGACTAAGCTAA | -0.525
15 | TGAATGAGGTTAAAGATCAGTGAACGTGGCGTCG | 1.62
16 | TCTTGTAGATCAACAGGCGGTTAAGAAAGATCGA | 0.345
17 | TCGAGTAGGTTAGGGGTATTCAGAATGGCGTCGA | 0.154
18 | CCTTTCGGGTCACGAGGTTATAGCACGACGAGCG | 5.31
19 | CCTAGTTGGTCAGGAGGGCACACACCGGATATGA | 0.458
20 | ATATGTAGGTTAAGGGTCATTCAAGTTGGTTCGC | 5.82

Row | Sequence | PBM binding z-score
21 | TCTAGTTGGTCAATGGTCACACACTCGAAATGCG | 0.851
22 | CCTACTGGGCCACGAATGGTCATTGATTCAGTGA | -0.558
23 | TTACCAAGGTGAGCTGAGTTCGTTGATCCAACTC | 4.86
24 | CGAACTAGGTCATGCAGGACAGTGAATACATTGA | 4.23
25 | CCTGCTAGGTCAATGGTCAGCGAAAGCAGCTCGC | 0.881
26 | AGCGAAAGGTCGTGAGGTGAGTATACAGAAAGGC | 3.51
27 | GCATATAGGTAATACAAGGTGAAAATCCGATTGT | 0.212
28 | ATCGAAAGGTCGTGAGGTGCGTATACAGAAAGGC | 6.03
29 | ACTAGCAAGCCAAGGGTCACTCAAGATTAGTCCG | 2.68
30 | GCCCGGAGGACAAGGTCAGAGCTTTGTCCGTAGA | 1.11
31 | GGAACGAGAGCAAAGTTGATAGCATCTGTCGACG | -0.413
32 | CCGAGTGGGGCAAAGGTTACCATACTCAGTACGA | 1.49
33 | CCTACTGGGCCATTCAGAGGTAATTGATCATATG | -0.36
34 | ATCTCTAGGTAAAATTTCAGTGAATCCCGAGGAT | 0.166
35 | CCAGAAAGGTGAGAAGGTAACTCAGCCTCGATTA | 0.43
36 | TAGCCTATGTCATGCGGGCCAGTATAGTGTCGGC | -0.45
37 | CCTCGGAGGACAACAGGAGGTGAGAGCTGCCAGA | -0.342
38 | AATACAGGGTCACTAGGCCAGATTAGGTACGAAT | 4.21
39 | GCTAGTTGGCCAGTAAAAGGTCACACACCGGTCG | 3.73
40 | CGTCCAAGGTCAATGCTAGGTAAGTGAAAGCATT | 3.62
